IL1B secr inh: inhibitors of inflammasome signaling (IL-1 beta secretion); THP-1 LPS/ATP IL-1B secretion, AlphaLISA, 16 h; active compounds read low; activity change, % at 57.5 µM; 360,000 compounds, 4.7% hits; in the data active = activity change below about -50%; inconclusive = mostly about -30% to -49%
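Secreted IL-1B measured by AlphaLISA bead assay after 16 h compound exposure of THP-1 cells; compounds (final up to 57.5 uM) added 1 h before LPS (250 ng/mL) and ATP (1.25 mM) stimulation; lower signal means less secretion.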
TDP1 cell CPT: DT40-hTDP1 cell growth loss with CPT. chicken DT40 Tdp1-/-;hTDP1 cells + 20 nM CPT, ATP luminescence, 48 h. Potency, µM (doses to about 46.2 µM), inactives show at the highest dose activity change, negative = growth inhibition, most hits filed as inhibitors. 420,000 compounds, 12% hits; note: potency is the fitted concentration of half-maximal effect; nearly all actives have a fitted effect of over 55% in size
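Chicken DT40 Tdp1-/- cells complemented with human TDP1, 400 cells/well, exposed to compounds plus 20 nM camptothecin for at least 48 h at 37 C; viability read as ATP content by CellTiter-Glo luminescence.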
HT1080 IDH1KD tx: toxicity to HT-1080 IDH1 knockdown cells (counter line); Potency, µM (series often up to 46.1 µM), for the others: at the highest dose activity, negative = toxicity, usual class: cytotoxic; HT-1080 IDH1 knockdown viability, ATP luminescence, 48 h; 360,000 compounds, 2% hits; AID 686971;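 note: potency is the fitted concentration of half-maximal effect; 0% = DMSO wells and -100% = cell-free medium wells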
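Knockdown cells (IDH1KD HT-1080) received compounds 2 h after plating at 750 cells/well and were kept 48 h at 37 °C in 5% FBS RPMI. A CellTiter-Glo luminescence read gave % activity for curve fitting.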
DT40 TDP1 no CPT: qHTS for Inhibitors of human tyrosyl-DNA phosphodiesterase 1 (TDP1): qHTS in cells in absence of CPT | 420,000 compounds, 15% hits | AID 686978, 2013 | DT40 Tdp1-/- hTDP1 cells, no CPT, ATP luminescence, 48 h | Potency, µM (doses to about 46.2 µM), without a hit: top-dose activity change, negative = growth inhibition, hits mostly inhibitors; note: potency is the fitted concentration of half-maximal effect; nearly all actives have a fitted effect of over 55% in size
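Seeded 400 DT40-hTDP1 cells/well (vehicle DMSO, no 20 nM CPT); pinned compounds; ≥48 hr at 37 °C; CellTiter-Glo luminescence as viability measure.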
HT1080-NT tox: kills 2HG-producing HT-1080-NT fibrosarcoma cells; HT-1080-NT fibrosarcoma viability, CellTiter-Glo ATP luminescence, 48 h; Potency, µM (series often up to 46.1 µM), for the others: at the highest dose activity, negative = less viability, actives largely listed as cytotoxic; 360,000 compounds, 1.6% hits; AID 686970;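 note: NT is the 2HG producing partner of a matched IDH1 knockdown line; potency is the fitted concentration of half-maximal effect; 0% = DMSO-treated cells and -100% = media-only wells without cells; nearly all actives have a fitted effect of over 55% in size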
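HT-1080-NT fibrosarcoma cells (2HG-overproducing), 750 cells/well in RPMI with 5% FBS, dosed after 2 h and incubated 48 h at 37C. CellTiter-Glo luminescence normalized to DMSO and no-cell wells; concentration-response curves fitted and classed.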
Numbers without * were called inactive; [ ] = another dose, or the depositor's remark. Compounds with a hit are over-represented: about 19% of the library has one in this group of screens. Unless noted, calls come from the whole dose curve; as a rule, active = well fitted curve in the direction sought with a large enough effect; inconclusive = small, poorly fitted or top-dose-only effect, or another doubt; inactive = no such curve, though single readings can be large; an effect the other way counts as inactive or inconclusive. Unless noted, % is set by controls: 0 for no effect and ±100 for the full control effect.

For O=C(CN1CC[n+]2c(-c3cccs3)csc21)c1ccc(-c2ccccc2)cc1 the results were IL1B secr inh -89*, TDP1 cell CPT 9.2µM*, HT1080 IDH1KD tx inconclusive, DT40 TDP1 no CPT 8.2µM* and HT1080-NT tox inconclusive.
`CCOc1ccc(NCc2cccn2-c2nnc(N3CCC(C(=O)NCCCN4CC(C)CC(C)C4)CC3)s2)cc1` (stereo unspecified) gave IL1B secr inh -82*, TDP1 cell CPT inconclusive, HT1080 IDH1KD tx inconclusive, DT40 TDP1 no CPT inconclusive and HT1080-NT tox 21µM*.
Screening C/C=C/C=C\C(=O)Nc1cccc(C2=NOC3(C2)C[C@@H](C(N)=O)N(C(=O)c2cc([N+](=O)[O-])cc([N+](=O)[O-])c2C)C3)c1 (stereo partly specified) returned IL1B secr inh -15, TDP1 cell CPT 16µM*, HT1080 IDH1KD tx -3%, DT40 TDP1 no CPT inconclusive and HT1080-NT tox 1%.
CCCCCCn1c(N2CCN(c3ccccc3)CC2)nc2c1c(=O)[nH]c(=O)n2C was read as IL1B secr inh inconclusive, TDP1 cell CPT 23µM*, HT1080 IDH1KD tx inconclusive, DT40 TDP1 no CPT inconclusive and HT1080-NT tox -16%.
`CCOc1ccccc1C(=O)N1CC(=O)Nc2ccc(C)cc2C1c1ccccc1` (stereo unspecified) gave TDP1 cell CPT inconclusive and DT40 TDP1 no CPT 23µM*.
O=c1[nH]c(/C(Cl)=C/c2cccc(C(F)(F)F)c2)nc2cc(Cl)ccc12 was read as IL1B secr inh -4, TDP1 cell CPT inconclusive, HT1080 IDH1KD tx 0%, DT40 TDP1 no CPT inconclusive and HT1080-NT tox -2%.
`COc1cc2nc3n(c(=O)c2cc1OC)-c1cc2ccccc2cc1C(=O)NC3Cc1ccccc1` (stereo unspecified) gave IL1B secr inh 4, TDP1 cell CPT inconclusive, HT1080 IDH1KD tx -23%, DT40 TDP1 no CPT 16µM* and HT1080-NT tox -19%.
Screening O=C(CN(CCO)c1ccccc1)Nc1cccc(S(=O)(=O)N2CCCC2)c1 returned IL1B secr inh -4, TDP1 cell CPT 18µM*, HT1080 IDH1KD tx -9%, DT40 TDP1 no CPT inconclusive and HT1080-NT tox -9%.
COc1ccc(Cc2nnc(NC(=O)c3cccs3)s2)cc1OC was read as IL1B secr inh 25, TDP1 cell CPT -21%, HT1080 IDH1KD tx -28%, DT40 TDP1 no CPT -16% and HT1080-NT tox 0%.
`c1ccc(CCNc2ncnc3scc(C4COc5ccccc5O4)c23)cc1` (stereo unspecified) gave IL1B secr inh 0, TDP1 cell CPT inconclusive, HT1080 IDH1KD tx -30%, DT40 TDP1 no CPT 18µM* and HT1080-NT tox -26%.
Screening CCCCN(CCCC)CC(O)c1cc(Cl)cc2c1-c1ccc(Cl)cc1C2=Cc1ccc(Cl)cc1 (stereo unspecified) returned TDP1 cell CPT 8.9µM* and DT40 TDP1 no CPT inconclusive.
Screening Cc1ccc(C(=O)N/C(=C\c2ccco2)C(=O)NCCCn2ccnc2)cc1C returned IL1B secr inh 0, TDP1 cell CPT -13%, HT1080 IDH1KD tx 6%[9.24 µM], DT40 TDP1 no CPT -6% and HT1080-NT tox -8%.
`CCC(C)Nc1nc2c(c(=O)n(C)c(=O)n2C)n1Cc1cccc(C)c1` (stereo unspecified) gave IL1B secr inh -18, TDP1 cell CPT 1%, HT1080 IDH1KD tx 7%, DT40 TDP1 no CPT -21% and HT1080-NT tox 18%.
Screening Cc1cccc(CNC(=O)c2ccc3nc(-c4ccccc4)c(-c4ccccc4)nc3c2)c1 returned TDP1 cell CPT 21µM* and DT40 TDP1 no CPT inconclusive.
Screening CCOC(=O)C1=C(C)NC(C)=C(C(=O)OCC)C1C(=O)OCC(=O)N(C)C1CCS(=O)(=O)C1 (stereo unspecified) returned IL1B secr inh -2, TDP1 cell CPT 6%, HT1080 IDH1KD tx 16%, DT40 TDP1 no CPT 0% and HT1080-NT tox 1%.
For O=C(CN1CCN(c2ccc(Cl)cc2)CC1)Nc1cccc(F)c1 the results were IL1B secr inh -15, TDP1 cell CPT -28%, HT1080 IDH1KD tx -11%, DT40 TDP1 no CPT inconclusive and HT1080-NT tox -15%.
For COc1ccc(-n2nc(C(=O)NCCc3ccc(Cl)cc3)c3c4ccccc4n(C)c3c2=O)cc1 the results were TDP1 cell CPT 8.2µM* and DT40 TDP1 no CPT 10µM*.
Screening CCc1ccc(Sc2cc(C(=O)NCc3cccc(OC)c3)c3ccccc3n2)cc1 returned TDP1 cell CPT 16µM* and DT40 TDP1 no CPT inconclusive.
CCc1nc2c(OCC(=O)c3ccc(F)cc3)cccn2c1N(C)C(=O)C(C)C was read as IL1B secr inh 16, TDP1 cell CPT inconclusive, HT1080 IDH1KD tx 8%, DT40 TDP1 no CPT inconclusive and HT1080-NT tox 8%.
Screening CCCCn1c(N)c(N(CCOC)C(=O)CCN2C(=O)C3CC=CCC3C2=O)c(=O)[nH]c1=O (stereo unspecified) returned IL1B secr inh 5, TDP1 cell CPT 8%, HT1080 IDH1KD tx 7%, DT40 TDP1 no CPT -2% and HT1080-NT tox 8%.
For C[C@@H]1CCC2[C@](C)(CO)[C@@H](O)CC[C@]2(C)[C@@]12CC[C@@](CO)(CC(=O)O)O2 (stereo partly specified) the results were IL1B secr inh -3, TDP1 cell CPT 4%, HT1080 IDH1KD tx 3%, DT40 TDP1 no CPT -4% and HT1080-NT tox 14%.
`O=C(COc1ccc(Cl)cc1Cl)Nc1cccc(-c2ccc(N3CCOCC3)nn2)c1` gave IL1B secr inh -15, TDP1 cell CPT 18µM*, HT1080 IDH1KD tx -5%, DT40 TDP1 no CPT inconclusive and HT1080-NT tox -1%.
Screening COc1cc(OC)c(C(=O)/C=C/c2ccc(OCc3ccccc3)c(OC)c2)c(OC)c1 returned IL1B secr inh -90*, TDP1 cell CPT 23µM*, HT1080 IDH1KD tx inconclusive, DT40 TDP1 no CPT 23µM* and HT1080-NT tox inconclusive.
Screening CC(C)(C)c1ccc(C(=O)N2CCC2(C)C(=O)Nc2cccc3ncccc23)cc1 (stereo unspecified) returned IL1B secr inh 20, TDP1 cell CPT 23µM*, HT1080 IDH1KD tx -28%, DT40 TDP1 no CPT 21µM* and HT1080-NT tox -7%.
Screening CCOC(=O)N1CCN(C(=O)c2oc3ccc(S(=O)(=O)N4CCCCC4)cc3c2C)CC1 returned IL1B secr inh 16, TDP1 cell CPT inconclusive, HT1080 IDH1KD tx -28%, DT40 TDP1 no CPT inconclusive and HT1080-NT tox 6%[9.24 µM].
Screening Cc1cc(C)cc(C(=O)N(c2ccccn2)C(C)c2ccco2)c1 (stereo unspecified) returned IL1B secr inh 12, TDP1 cell CPT inconclusive, HT1080 IDH1KD tx 1%, DT40 TDP1 no CPT 15µM* and HT1080-NT tox 6%.

High-throughput results from PubChem.
